Test results: PubChem BioAssay AID602256 (National Center for Advancing Translational Sciences (NCATS), 2012)
Results filed as inconclusive are left out. A number with no mark means an inactive call. The source made the active and inactive calls. Calls follow the shape of the dose curve; as a rule, active = well fitted curve in the direction sought with a large enough effect; inconclusive = small, poorly fitted or top-dose-only effect, or another doubt; inactive = no such curve, though single readings can be large or run the other way.

The compounds below were run against Relaxin receptor 1 (Homo sapiens) (UniProt Q9HBX9) (assay: qHTS Assay for Agonists of the Relaxin Receptor RXFP1: RXFP1 SAR). Details: HEK293T-RXFP1 cAMP TR-FRET, 30 min; efficacy: stronger effect = higher value.
Relaxin receptor 1 (Homo sapiens), sequence (Q9HBX9 whole entry, looked up): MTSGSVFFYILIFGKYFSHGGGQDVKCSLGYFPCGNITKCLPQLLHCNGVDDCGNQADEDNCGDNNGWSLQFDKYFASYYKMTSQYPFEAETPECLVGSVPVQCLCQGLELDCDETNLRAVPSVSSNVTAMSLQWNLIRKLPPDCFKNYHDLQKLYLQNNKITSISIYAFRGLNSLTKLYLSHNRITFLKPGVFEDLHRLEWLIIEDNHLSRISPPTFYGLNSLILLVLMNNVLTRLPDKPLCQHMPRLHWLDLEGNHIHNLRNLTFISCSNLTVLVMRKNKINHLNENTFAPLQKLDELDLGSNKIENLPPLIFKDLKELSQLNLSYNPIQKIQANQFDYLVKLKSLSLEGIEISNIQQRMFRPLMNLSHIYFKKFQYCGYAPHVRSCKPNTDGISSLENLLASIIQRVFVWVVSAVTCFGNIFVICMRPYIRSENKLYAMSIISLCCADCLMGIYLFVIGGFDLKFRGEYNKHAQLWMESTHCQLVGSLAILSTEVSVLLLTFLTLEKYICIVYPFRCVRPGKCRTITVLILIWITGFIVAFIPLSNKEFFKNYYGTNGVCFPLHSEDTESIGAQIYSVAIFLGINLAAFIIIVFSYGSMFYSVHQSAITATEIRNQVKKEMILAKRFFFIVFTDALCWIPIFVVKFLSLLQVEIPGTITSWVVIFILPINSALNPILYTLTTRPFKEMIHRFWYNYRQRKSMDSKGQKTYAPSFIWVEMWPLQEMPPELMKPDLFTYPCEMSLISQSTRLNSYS
From the text: The relaxin hormone is involved in the variety of biological functions in normal tissues and diseases. The role of relaxin is well-established in female reproduction and parturition, mammary gland and endometrial development, maintenance of myometrial quiescence during pregnancy. Relaxin signaling through its G protein-coupled receptor (GPCR) RXFP1 results in ECM remodeling through regulation of collagen deposition, cell invasiveness, proliferation and overall tissue homeostasis. […] Recombinant human relaxin (rhRlx) is currently being tested in clinical trials as a protective agent in congestive heart failure, in treating severe preeclampsia, and as an anti-fibrotic agent in systemic sclerosis. Upon relaxin binding RXFP1 activation leads to the activation of adenylate cyclase (AC) via Gs. cAMP will activate PKA, which phosphorylates many signaling proteins. Thus, detection of cAMP increase is an easy and reliable indication of relaxin receptor activation. To screen for agonists of the relaxin receptor, a HEK293T cell line stably transfected with RXFP1 was used. RXFP1 activation was assayed by changes in cAMP levels as detected with a time-resolved fluorescence energy transfer (TR-FRET) cAMP detection kit. NIH Chemical Genomics Center [NCGC] NIH Molecular Libraries Probe Production Centers Network [MLPCN] MLPCN Grant: R03 MH085705-01A1 Assay Submitter (PI): Alexander Agoulnik
This is a cell-based assay for cAMP second messenger response to screen for agonists of the RXFP1 receptor. The assay was conducted in the presence of a PDE4 inhibitor (Ro 20174). The cells were lysed and the cAMP levels were measured with a TR-FRET cAMP kit. Presence of cAMP in the cell lysate disrupts binding between the cryptate-labeled anti-cAMP and d2-labeled cAMP pair, leading to a decrease in the TR-FRET signal. Data were normalized to the controls for basal activity (buffer only) and 100% activity (29 nM porcine relaxin). The EC50 values were determined from concentration-response data modeled with the standard Hill equation 1536-well assay protocol for the HEK293 RXFP1 cAMP assay: (1) Add 3 ul HEK293 RXFP1 cell culture. 2000 cells/well in DMEM/F12, 10% FBS, 1x Pen/Strep (dispensed offline with MultiDrop Combi). (2) Incubate 16-24 hr at 37C, 5% CO2. (3) Add 1 ul 400uM Ro20174 in DPBS, 0.05% BSA, 0.005% Tween 20. (3) Add 23 nl compounds in DMSO solution. Final concentration was 0.5 - 58 uM. (4) Incubate 30 min at 37C, 5% CO2. (5) Add 1 ul cAMP-d2 in lysis buffer (HTRF cAMP HiRange kit, CisBio). (6) Add 1 ul anti-cAMP antibody-cryptate in lysis buffer (HTRF cAMP HiRange kit, CisBio). (7) Incubate 30 min at room temperature. (6) Detect the assay plate in a ViewLux plate reader (PerkinElmer) with Ex=320 nm, Em1=615 nm and Em2=665 nm. Keywords: relaxin, RXFP1, RXFP2, G-protein coupled receptor, cAMP, agonist, high throughput screening, MLSMR, MLSCN, NIH Roadmap, qHTS and NCGC
`O=C(Nc1ccccc1C(=O)Nc1cccc(C(F)(F)F)c1)c1ccccc1Cl` was tested, and the Potency was 3740 nM (active). With `CCOc1ccccc1C(=O)Nc1ncccc1C(=O)Nc1cccc(S(=O)(=O)C(F)(F)F)c1` the Potency was 1670 nM (active). `CCOc1ccccc1C(=O)Nc1ccncc1C(=O)Nc1cccc(S(=O)(=O)C(F)(F)F)c1` was tested, and the Potency was 747 nM (active). In the case of `CN(C)CCOc1ccccc1C(=O)Nc1ccccc1C(=O)Nc1cccc(C(F)(F)F)c1`, the Potency is reported as 3740 nM (active). For `CCCCC(=O)Nc1ccccc1C(=O)Nc1cccc(C(F)(F)F)c1`, the Potency was 5290 nM (active). For `CCCOc1ccccc1C(=O)Nc1ccccc1C(=O)Nc1cccc(S(=O)(=O)C(F)(F)F)c1`, the Potency was 52.9 nM (active). In the case of `CCOc1ccccc1C(=O)Nc1cnccc1C(=O)Nc1cccc(S(=O)(=O)C(F)(F)F)c1`, the Potency is reported as 2970 nM (active). With `O=C(Nc1ccccc1C(=O)Nc1cccc(C(F)(F)F)c1)c1cccnc1` the Potency was 5930 nM (active). In the case of `O=C(Nc1cccc(C(F)(F)F)c1)c1ccccc1NC(=O)C1CCCC1`, the Potency is reported as 2360 nM (active). For `CCOc1ccccc1S(=O)(=O)Nc1ccccc1C(=O)Nc1cccc(S(=O)(=O)C(F)(F)F)c1`, the efficacy was -2.44%. For `O=C(Nc1cccc(S(=O)(=O)C(F)(F)F)c1)c1ccccc1NC(=O)c1ccccc1OCC(F)(F)F`, the Potency was 66.6 nM (active). `CCSc1ccccc1C(=O)Nc1ccccc1C(=O)Nc1cccc(S(=O)(=O)C(F)(F)F)c1` was tested, and the Potency was 529 nM (active). For `CC(C)Oc1ccccc1C(=O)Nc1ccccc1C(=O)Nc1cccc(C(F)(F)F)c1`, the Potency was 471 nM (active). With `COc1ccccc1C(=O)Nc1ccc(C(=O)Nc2cccc(C(F)(F)F)c2)cc1` the efficacy was -2.02%.
